High-throughput results from PubChem.
Shown are actives, neighbours in structure and some others; about 3.1% of the full set was active somewhere.
GLS inhibitor: inhibitors of human glutaminase (GLS); 0.21% of 410,000 active; O94925; GLS enzymatic activity, qHTS titration; Potency, µM (highest dose often 45.5 µM), usual class: inhibitors
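Assay buffer: 45 mM KH2PO4 pH 8.2, 0.02% Tween-20. hKGA acts on L-glutamine (1 mM solution added); product glutamate is reported by an oxidase/peroxidase Amplex Red coupling, with fluorescence taken at baseline and 30 min.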
KAT2A inh: GCN5L2 (KAT2A) acetyltransferase inhibition; Potency, µM (top dose mostly 58.9 µM), most hits filed as inhibitors; 0.21% of 390,000 active; AID 504327; Q92830; GCN5L2 HAT assay, ThioGlo1 CoA-SH fluorescence
Target sequence (Q92830 whole entry, looked up): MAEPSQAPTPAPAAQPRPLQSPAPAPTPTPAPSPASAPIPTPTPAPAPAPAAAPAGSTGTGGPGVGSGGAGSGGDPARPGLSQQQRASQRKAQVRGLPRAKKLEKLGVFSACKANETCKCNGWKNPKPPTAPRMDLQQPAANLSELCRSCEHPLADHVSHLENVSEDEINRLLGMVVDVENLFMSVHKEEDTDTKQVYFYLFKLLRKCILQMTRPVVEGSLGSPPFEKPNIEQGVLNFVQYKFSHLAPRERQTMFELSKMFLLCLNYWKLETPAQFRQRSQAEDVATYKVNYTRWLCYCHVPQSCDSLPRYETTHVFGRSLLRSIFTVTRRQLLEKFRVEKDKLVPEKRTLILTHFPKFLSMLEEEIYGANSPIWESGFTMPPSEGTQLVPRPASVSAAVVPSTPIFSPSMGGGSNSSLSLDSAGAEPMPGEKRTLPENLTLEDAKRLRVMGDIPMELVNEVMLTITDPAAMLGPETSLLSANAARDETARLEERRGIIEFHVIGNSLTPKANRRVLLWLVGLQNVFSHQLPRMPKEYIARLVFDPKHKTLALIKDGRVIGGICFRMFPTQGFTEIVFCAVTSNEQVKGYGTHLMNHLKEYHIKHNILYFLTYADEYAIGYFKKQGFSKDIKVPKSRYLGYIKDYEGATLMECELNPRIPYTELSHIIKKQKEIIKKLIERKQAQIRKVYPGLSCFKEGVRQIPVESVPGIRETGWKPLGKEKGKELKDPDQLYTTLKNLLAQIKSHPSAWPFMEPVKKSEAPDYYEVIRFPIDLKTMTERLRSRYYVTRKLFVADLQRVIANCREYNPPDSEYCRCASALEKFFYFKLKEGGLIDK
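Compounds, pin-transferred from DMSO stocks, meet 20nM GCN5L2 for 15 min before the reaction begins with H3(1-25) peptide (75uM) and acetyl-CoA (70uM). Thiol-reactive ThioGlo1 reports CoA release over 20 min at room temperature.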
PLK1 PBD inh: blocks phosphopeptide binding to human PLK1 polo-box domain | P53350 | Plk1 PBD binding of FITC phosphopeptide, fluorescence polarization | Potency, µM, most hits filed as inhibitors | 2.8% of 360,000 active; also: series mostly up to about 57 µM; nearly all actives have a fitted effect of over 65% in size
VDR inhibitor: inhibitors of human vitamin D receptor; P11473; VDR-SRC2-3 peptide fluorescence polarization, 2 h; Potency, µM, actives largely listed as inhibitors; 0.93% of 400,000 active
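Reagent solutions, kept cold and dark, are dispensed first; compounds are then pinned in at 23 nl, plates briefly spun, and incubated 2 h at ambient temperature. Inhibition of VDR–SRC2-3 peptide binding is read by fluorescence polarization.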
PI4K2A block: blocks human PI4K2A kinase activity | activity change, negative = inhibition, % at 76.9 µM | Q9BTU6 | purified PI4K2A, ADP-Glo luminescence, 1 h; hits give low values | 0.13% of 420,000 active; in the data active = activity change below about -50%; inconclusive = mostly about -30% to -49%
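PI4K2A activity was measured by ADP-Glo luminescence: enzyme (4 ug/mL stock) and phosphatidylinositol (1.2 mM stock) in Tris pH 7.5/MgCl2/EGTA/Triton X-100 buffer were reacted with ATP (300 microM stock) for one hour at ambient temperature.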
TbPYK inh: Trypanosoma brucei pyruvate kinase inhibition, cherry-pick confirmation | shares compounds with PLK1 PBD inh | recombinant TbPYK, Kinase-Glo ATP luminescence | Potency, µM (series often up to 76.9 µM), hits mostly inhibitors | 67% of 890 active | AID 720569; also: nearly all actives have a fitted effect of over 70% in size
TbPYK orthogonal: orthogonal confirmation of Trypanosoma brucei pyruvate kinase inhibitors. AID 720584. Potency, µM (highest dose often 76.9 µM), hits mostly inhibitors. shares compounds with PLK1 PBD inh. 62% of 890 active. recombinant TbPYK, ADP-Glo luminescence, 60 min; also: nearly all actives have a fitted effect of over 75% in size
Each line names hits and unclear results; the compound was inactive in the other large screens (follow-up assays come after a bar, where shown). Unless noted, calls follow the shape of the dose curve; as a rule, active = well fitted curve in the direction sought with a large enough effect; inconclusive = small, poorly fitted or top-dose-only effect, or another doubt; inactive = no such curve, though single readings can be large; an effect the other way counts as inactive or inconclusive.

CC[C@H](CCCc1ccc(OC)cc1)CCC(=O)N(c1ccccc1)c1ccccc1	none (no result: GLS inhibitor, KAT2A inh, PLK1 PBD inh, VDR inhibitor)
CN1CCCN(C(=O)C2CCCN(C(=O)c3ccc4c(c3)NC(=O)CS4)C2)CC1 (centres undefined)	none (no result: GLS inhibitor, KAT2A inh, PLK1 PBD inh, VDR inhibitor)
COc1ccc(S(=O)NC2CCCCC2)c(OC)c1C (centres undefined)	none | TbPYK inh 22µM | TbPYK orthogonal 20µM
COc1ccc2c(c1)sc1nc(=O)ccn12	none
O=S(=O)(Nn1cnnc1)c1ccccc1	none
COc1ccc(Cn2c(=S)[nH]c3ccsc3c2=O)cc1	none | TbPYK inh 5µM | TbPYK orthogonal 5.6µM
COc1ccccc1C(=O)n1ccc2ccc(-c3ccc4ccn(Cc5ccccc5)c4c3)cc21	none (no result: GLS inhibitor, KAT2A inh, PLK1 PBD inh, VDR inhibitor)
CCCOc1ccc(CSc2nnc(CCC)n2N)cc1	none
CC(=O)O[C@@H]1C[C@H]2C(C)(C)C(=O)C=C[C@]2(C)[C@H]2CC[C@@]3(C)[C@H](c4ccoc4)OC(=O)[C@H]4O[C@]43[C@@]21C	none
O=[N+]([O-])c1cccc(/C=N/NC2=NCCCCC2)c1	none
CCC(Oc1ccccc1)C(=O)Nc1ccc(S(=O)(=O)Nc2cnc3ccccc3n2)cc1 (centres undefined)	none
O=C(CCc1ccccc1)N[C@H]1[C@H](OC(=O)c2ccco2)CCC[C@]12C(=O)N(Cc1ccccc1)c1ccccc12	none (no result: GLS inhibitor, KAT2A inh, PLK1 PBD inh, VDR inhibitor)
CCCCCC(=O)NNC(=S)NC(=O)c1cccc([N+](=O)[O-])c1	PLK1 PBD inh 15µM, VDR inhibitor inconclusive | TbPYK inh 11µM | TbPYK orthogonal 14µM
O=C1Nc2ccccc2C(=O)C1(Cl)Cc1ccccc1 (centres undefined)	GLS inhibitor inconclusive, PLK1 PBD inh 1.19µM, VDR inhibitor 28.2µM | TbPYK inh 3.16µM | TbPYK orthogonal 12.6µM
Cc1ccc(OCc2nnc(SCC(=O)O)n2N)cc1	none
C[C@@H]1CCN(C2CC2)S(=O)(=O)c2c(cccc2N2CC[C@@H](N(C)C)C2)O1	none (no result: GLS inhibitor, KAT2A inh, PLK1 PBD inh, VDR inhibitor)
O=C1N/C(=C/c2ccc(N3CCOCC3)o2)C(=O)N1c1ccccc1	VDR inhibitor 44.7µM | TbPYK inh inconclusive | TbPYK orthogonal 15.8µM
CCC(c1nnnn1CCOC)N1CCN(c2nc3ccccc3s2)CC1 (centres undefined)	none
CCN(CC)c1ccc2nc3ccc(N)cc3[n+](-c3ccccc3)c2c1	VDR inhibitor inconclusive, PI4K2A block inconclusive | TbPYK inh inconclusive | TbPYK orthogonal inactive
CC(=O)Nc1ccc2c(c1)Cc1cc(N3C(=O)C=CC3=O)ccc1-2	PLK1 PBD inh 3µM, VDR inhibitor 28µM (no result: KAT2A inh) | TbPYK inh 8.9µM | TbPYK orthogonal 6.3µM
O=S1(=O)CCOC[C@H](CC2CCCCC2)N1Cc1ccccc1	none
CCOC(=O)[C@@]12CN(C(=O)OC(C)(C)C)CC=C1N(Cc1ccc(OC)cc1)C(=O)[C@H]2CC(=O)N1CCSCC1	none (no result: GLS inhibitor, KAT2A inh, PLK1 PBD inh, VDR inhibitor)
Cc1nc(-c2ccc(C(=O)N3CCCC3)cc2)cs1	PI4K2A block -56 | TbPYK inh inconclusive | TbPYK orthogonal inactive
CCCCNC(=O)C1(C(=O)C2CC2)CC(C(=O)OCC)=NO1 (centres undefined)	none (no result: GLS inhibitor, KAT2A inh, PLK1 PBD inh, VDR inhibitor)
CC(=S)/C=C1\Sc2ccccc2N1C	PLK1 PBD inh 27µM, VDR inhibitor inconclusive | TbPYK inh inconclusive | TbPYK orthogonal 14µM
O=C1NC(=O)/C(=C\c2ccc(O)cc2O)S1	GLS inhibitor inconclusive | TbPYK inh 28.2µM | TbPYK orthogonal 28.2µM
CCOC1=CC2=C(C(=O)C(Cl)=CC2=O)[C@@H]2CN(S(=O)(=O)c3ccc(C)cc3)[C@@H](c3ccccc3)[C@H]12	GLS inhibitor inconclusive, PLK1 PBD inh 6.7µM (no result: KAT2A inh, VDR inhibitor) | TbPYK inh 1.4µM | TbPYK orthogonal 2µM
O=c1c2sccc2[nH]c(=S)n1Cc1ccccc1	none | TbPYK inh 14µM | TbPYK orthogonal 7.1µM
CS(=O)(=O)N1CCC[C@]2(CC[C@H](CCC#N)O2)C1	none (no result: GLS inhibitor, KAT2A inh, PLK1 PBD inh, VDR inhibitor)
O=[N+]([O-])c1cnc(Sc2ccncn2)c([N+](=O)[O-])c1	PLK1 PBD inh 1.19µM (no result: KAT2A inh, VDR inhibitor) | TbPYK inh inactive | TbPYK orthogonal inconclusive
